Results: PubChem BioAssay (NCI)
This is part of a sample that, as a whole, favours compounds with a hit. Of some 79,000 tested, about 15% had one in any assay. A number with no mark means an inactive call. Active and inactive are the calls of the source. No stated cut-off is given here; in the data, active means growth inhibition above about 70%; inactive means the rest.

Assay: NCI Yeast Anticancer Drug Screen. Data for the mlh1 strain (AID 171);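 further: 0% = growth of vehicle-treated control cultures of the same strain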
Conditions: S. cerevisiae mlh1 strain growth inhibition, stronger effect = higher value
Protocol: Growth inhibition of yeast strains with defined genetic alterations is measured as a screen for potential anti-cancer activity. Selected strains with alterations in DNA damage repair or cell cycle control were exposed to compounds and growth inhibition was measured relative to vehicle treated controls. The strain used in this assay is mlh1

Compound	growth inhibition (at 1.2 µM) [%]	growth inhibition (at 3.7 µM) [%]	growth inhibition (at 11.0 µM)	growth inhibition (at 33.0 µM)	growth inhibition (at 100.0 µM)
OC(Cc1cccc2ccccc12)CN1CCC(c2ccccc2)CC1 (stereo not given)	31	38	48%	84% (active)	98% (active)
CCCCCCCCN1COCC(COc2ccccc2C)OC1 (stereo not given)	-1	0	0%	-17%	99% (active)
COC(=O)C(Cl)(Cl)N=Nc1c(Cl)cc(Cl)c(C)c1Cl	-34	6	96% (active)	100% (active)	100% (active)
CC(C)S(=O)(=O)/C=C\S(=O)(=O)C(C)C	-8	-1	1%	64%	96% (active)
CC(=O)/C=C/c1cc([N+](=O)[O-])ccc1O	-6	3	33%	98% (active)	99% (active)
CCCCS(=O)(=O)Nc1ccc(Nc2c3ccccc3nc3ccccc23)c(OC)c1	-58	-43	-29%	73% (active)	97% (active)
CCS(=O)(=O)Nc1ccc(Nc2c3ccccc3nc3ccccc23)c(OC)c1	-57	-33	-24%	17%	74% (active)
C[C@H](CCC1=NC(C)(C)CO1)C1CCC2[C@@H]3C(O)C[C@@H]4CC(O)CC[C@]4(C)C3CC[C@@]21C (stereo not given in full)	-3	-6	-6%	87% (active)	100% (active)
